Pf Dd2 growth: qHTS Primary assay for Inhibitors of Plasmodium falciparum Dd2 growth in vitro. AID 1347417, 2020. P. falciparum Dd2 growth, SYBR Green, 72 h. 4.3% of 120,000 active. Potency, µM (doses to about 28.9 µM), usual class: inhibitors; active = well fitted inhibition curve with a large enough effect; also: nearly all actives have a fitted effect of over 65% in size
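Infected erythrocytes (Dd2, 0.3% parasitemia, 2.5% hematocrit final) are added to compound in RPMI-1640/Albumax II medium, grown 72 h at 37C in low oxygen, then lysed with saponin/Triton-X containing SYBR Green and read by fluorescence.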
Hits are given with their value; n = inactive; ! = not active in a repeat; [ ] = dose if it differs, or a comment. Shown is part of a subset that was picked to be rich in hits.

SMILES	Pf Dd2 growth
Cc1nn(C)c(C)c1C(=O)N[C@@H]1CN(S(C)(=O)=O)C[C@H]1CN(C)C	n
Cc1ccc(CNC(=O)c2cc3c(N(C)Cc4ccccc4)nc(C)cn3n2)cc1	n
Cc1ccc(C(=O)N2CCC3(CC2)C(C(=O)O)CC(=O)N3C)s1 (stereo not given)	n
CN(C)C(=O)N1CCC2(CC1)CN(C(=O)CCCN)Cc1ccccc1O2	n
O=C(CN1CCCCCC1)NCC1Cn2cccc2C(=O)N1Cc1ccccc1 (stereo not given)	3.98µM
O=C(Cn1c(=O)n(Cc2ccc(C(=O)NCc3ccccc3Cl)cc2)c(=O)c2ccccc21)Nc1ccc(F)cc1	n
CCOc1ccccc1CN1CCC2(CCN(C(=O)Nc3ccccc3)CC2)Oc2ccccc21	7.08µM
O=C(NCc1ccccc1)N1CCCC(c2nc(CCOc3ccc(F)cc3)no2)C1 (stereo not given)	n
COc1ccc(CCNC(=O)c2ccc(-n3c(C)cc4c3CCC(C)C4)cc2)cc1OC (stereo not given)	n[5.79 µM]
CC(=O)N1CCC(C(=O)N2CCN(Cc3ccccc3)CC(O)C2)CC1 (stereo not given)	n
CCCc1noc(-c2cccn3c(CNC(=O)c4ccco4)nnc23)n1	n
C=CCNC(=O)CCc1c(C)nn(-c2ccc(F)cc2)c1Oc1ccccc1C	n
COc1ccccc1OCCNC(=O)CN1CC2CC(C1)[C@H]1CCCC(=O)N1C2 (stereo not given in full)	n
COc1cc(NC(=O)c2ccc3c(Cl)c4c(nc3c2)CCC4)cc(OC)c1OC	n
Cc1cn2nc(C(=O)Nc3ccc(F)c(C)c3)cc2c(N2CCSCC2)n1	n
CC(C)NC(=O)N1CNC(=O)C12CCN(C(=O)c1ccccc1)CC2	n
Cc1noc(C)c1S(=O)(=O)NCC1(COc2ccc(C(F)(F)F)cn2)C[C@@H](O)[C@@H](O)C1 (stereo not given in full)	n
O=C(NCc1nnc2ccc(-c3ccc(Cl)cc3)nn12)C1(c2ccccc2)CC1	n
CN1c2cc(C(=O)N3CCN(c4ccccc4F)CC3)ccc2C(=O)N2CCCC21 (stereo not given)	n
COc1ccc(N2CC(C(=O)NC3CC3)NC2=O)cc1 (stereo not given)	n
COCCN1C(=O)c2ccccc2C(C(=O)Nc2ccc(OC)c(Cl)c2)C12CCCC2 (stereo not given)	n
O=C(Nc1ccccc1)N1CC(Oc2ccc(-c3nc(-c4ccccc4)no3)cc2)C1	n[5.79 µM]
CCc1ccccc1NC(=O)Cn1c(=O)n(Cc2ccccc2)c(=O)c2c(C)c(C(=O)N(C)C)sc21	4.5µM
O=C(c1ccc2cc[nH]c2c1)N1CCCC(Cc2noc(-c3ccccc3)n2)C1 (stereo not given)	n
Fc1ccc(Nc2c3c(nc4ccccc24)CCC3)cc1	n
SMILES	Pf Dd2 growth
CCOC(=O)C1CCN(C(=O)C2CCc3nc(N4CCN(C(C)=O)CC4)sc3C2)CC1 (stereo not given)	n
Cc1nncn1C1CCN(S(=O)(=O)c2ccc(C(C)C)cc2)CC1	n
Cc1ccccc1CN1CCc2nc(N3CCN(c4ncccn4)CC3)ncc2C1	8.9µM
Cc1ccc(-c2[nH]ncc2CN)cc1	n
CCCN1CCC2(CCN(C(=O)c3ccccc3)CC2)Oc2ccccc21	n
CCCC1=Nc2cc(C(=O)NCCc3ccc(OC)c(OC)c3)ccc2Sc2ccc(C)cc21	10µM
C#CCOc1c(Br)cc(C2C(C(=O)OC)=C(C)NC3=C2C(=O)c2ccccc23)cc1OCC (stereo not given)	n
Fc1ccc(CNCc2cccnc2N2CCN(c3ccccn3)CC2)cc1F	5µM
Cc1ccc(NC(=O)C2CCCN(S(=O)(=O)c3cccc4nsnc34)C2)c(C)c1 (stereo not given)	n
COc1ccccc1CNC(=O)C1CCN(C(=O)c2nnn3c2COC(c2ccc(C)cc2)C3)CC1 (stereo not given)	n
CCOc1ccc(C(=O)Nc2cccc(-c3nnc4n3CCCC4)c2)cc1	1.6µM
C=CCS(=O)(=O)N1CCCC(CCc2cccc(OC)c2)C1 (stereo not given)	n
CCn1nc(C)c(CCNC(=O)c2cccc(C3CCNC3)c2)c1C (stereo not given)	n
Cc1cc(C(=O)N2CC(F)(F)C[C@H]2c2nnc(C3CC3)o2)c(C)o1	n
COc1ccc(C(=O)N[C@@H]2CCC[C@@H]2C(=O)NCc2cccc(F)c2)cn1	n
O=C(c1nc(-c2cccc(C(F)(F)F)c2)c2ccccn12)N1CCN(c2ncccn2)CC1	n
CN(CCc1ccccc1)C(=O)c1cc2c(s1)CCN(C(=O)c1ccc(Cl)cc1)C2	n
NCc1ccc(-c2ccccn2)cc1	n

From PubChem
